# Results reported in PMC5540273 (PLoS ONE, 2017).
# How the values were obtained:
# Details in all cases: concentration: 1 μM,replicates: in singlicate; n = 1
# ERK1 = tested on: T1, ERK1
# T1 construct: gene MAPK3
# ERK2 = tested on: T2, ERK2
# T2 construct: gene MAPK1
# ERK3 = tested on: T3, ERK3
# T3 construct: gene MAPK6
# ERK4 = tested on: T4, ERK4
# T4 construct: gene MAPK4
# ERK5 = tested on: T5, ERK5
# T5 construct: gene MAPK7
# ERK8 = tested on: T6, ERK8
# T6 construct: gene MAPK15
# ERN1 = tested on: ERN1
# FAK = tested on: T7, FAK
# T7 construct: gene PTK2
# FER = tested on: FER
# FES = tested on: FES
# 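Also: KINOMEscan kinase panel screen.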
compound,measurement,setting,value
Cc1ccc(CC(=O)N2CCc3cc(-c4cn(C)c5ncnc(N)c45)ccc32)cc1 [GSK2634758],%Inh,ERK1,12%
same,%Inh,ERK2,6%
same,%Inh,ERK3,0%
same,%Inh,ERK4,0%
same,%Inh,ERK5,0%
same,%Inh,ERK8,0%
same,%Inh,ERN1,11%
same,%Inh,FAK,0%
same,%Inh,FER,19%
same,%Inh,FES,0%
COc1cc(Nc2nccc(N3CCC(NC(=O)c4cccc(C#N)c4)C3)n2)cc(OC)c1OC (stereo not shown) [GSK1379751],%Inh,ERK1,0%
same,%Inh,ERK2,0%
same,%Inh,ERK3,3%
same,%Inh,ERK4,0%
same,%Inh,ERK5,0%
same,%Inh,ERK8,0%
same,%Inh,ERN1,0%
same,%Inh,FAK,0%
same,%Inh,FER,0%
same,%Inh,FES,0%
CC(=O)Nc1nc2cnc(Nc3cc(NC(=O)c4cccc(CC(C)(C)C#N)c4)ccc3C)nc2s1,%Inh,ERK1,1%
same,%Inh,ERK2,15%
same,%Inh,ERK3,0%
same,%Inh,ERK4,4%
same,%Inh,ERK5,9%
same,%Inh,ERK8,53%
same,%Inh,ERN1,0%
same,%Inh,FAK,8%
same,%Inh,FER,0%
same,%Inh,FES,0%
FC(F)(F)c1cc(Br)cc(Nc2nccc(-c3cnn4ncccc34)n2)c1 [GW810578],%Inh,ERK1,0%
same,%Inh,ERK2,25%
same,%Inh,ERK3,16%
same,%Inh,ERK4,0%
same,%Inh,ERK5,0%
same,%Inh,ERK8,99.5%
same,%Inh,ERN1,59%
same,%Inh,FAK,18%
same,%Inh,FER,0%
same,%Inh,FES,0%
NC(=O)Nc1sc(-c2ccc(F)cc2)cc1C(N)=O [GW789449],%Inh,ERK1,0%
same,%Inh,ERK2,16%
same,%Inh,ERK3,0%
same,%Inh,ERK4,0%
same,%Inh,ERK5,10%
same,%Inh,ERK8,10%
same,%Inh,ERN1,27%
same,%Inh,FAK,5%
same,%Inh,FER,0%
same,%Inh,FES,11%
COc1cc2ncn(-c3cc(OCC4CCCCC4)c(C(N)=O)s3)c2cc1OC [GSK204559],%Inh,ERK1,6%
same,%Inh,ERK2,2%
same,%Inh,ERK3,18%
same,%Inh,ERK4,4%
same,%Inh,ERK5,0%
same,%Inh,ERK8,2%
same,%Inh,ERN1,8%
same,%Inh,FAK,0%
same,%Inh,FER,23%
same,%Inh,FES,8%
c1ccc(Oc2ccc(Nc3ccnc4ccc(-c5ccccn5)cc34)cc2)cc1 [GW407034],%Inh,ERK1,0%
same,%Inh,ERK2,83%
same,%Inh,ERK3,4%
same,%Inh,ERK4,0%
same,%Inh,ERK5,0%
same,%Inh,ERK8,31%
same,%Inh,ERN1,0%
same,%Inh,FAK,0%
same,%Inh,FER,18%
same,%Inh,FES,0%
CC(=O)Nc1ccc(-c2cc3ncnc(SCC(=O)O)c3s2)cc1,%Inh,ERK1,0%
same,%Inh,ERK2,9%
same,%Inh,ERK3,0%
same,%Inh,ERK4,0%
same,%Inh,ERK5,0%
same,%Inh,ERK8,27%
same,%Inh,ERN1,10%
same,%Inh,FAK,1%
same,%Inh,FER,0%
same,%Inh,FES,14%
COC(=O)c1cccc(NC(=O)NC2CCN(c3ccnc(Nc4cc(OC)c(OC)c(OC)c4)n3)C2)c1 (stereo not shown) [GSK1379767],%Inh,ERK1,0%
same,%Inh,ERK2,0%
same,%Inh,ERK3,19%
same,%Inh,ERK4,0%
same,%Inh,ERK5,0%
same,%Inh,ERK8,0%
same,%Inh,ERN1,4%
same,%Inh,FAK,0%
same,%Inh,FER,17%
same,%Inh,FES,15%
CN(c1cccc(CNc2nc(Nc3ccc4c(c3)CC(=O)N4)ncc2C(F)(F)F)c1)S(C)(=O)=O,%Inh,ERK1,3%
same,%Inh,ERK2,41%
same,%Inh,ERK3,0%
same,%Inh,ERK4,0%
same,%Inh,ERK5,18%
same,%Inh,ERK8,79%
same,%Inh,ERN1,11%
same,%Inh,FER,65%
same,%Inh,FES,62%
O=C1NCCc2[nH]c(-c3ccncc3)cc21,%Inh,ERK1,13%
same,%Inh,ERK2,28%
same,%Inh,ERK3,0%
same,%Inh,ERK4,0%
same,%Inh,ERK5,0%
same,%Inh,ERK8,93.1%
same,%Inh,ERN1,8%
same,%Inh,FAK,0%
same,%Inh,FER,4%
same,%Inh,FES,30%
Cc1nnc(-c2ccc3occ(-c4ccc(S(C)=O)cc4)c3n2)o1 (stereo not shown),%Inh,ERK1,0%
same,%Inh,ERK2,19%
same,%Inh,ERK3,0%
same,%Inh,ERK4,0%
same,%Inh,ERK5,0%
same,%Inh,ERK8,0%
same,%Inh,ERN1,0%
same,%Inh,FAK,0%
same,%Inh,FER,0%
same,%Inh,FES,15%
COc1cc2c(Nc3ccc(NC(=O)c4ccccc4)cc3)ncnc2cc1OCCCN1CCOCC1 [GSK301329],%Inh,ERK1,4%
same,%Inh,ERK2,3%
same,%Inh,ERK3,0%
same,%Inh,ERK4,0%
same,%Inh,ERK5,0%
same,%Inh,ERK8,0%
same,%Inh,ERN1,46%
same,%Inh,FAK,0%
same,%Inh,FER,4%
same,%Inh,FES,0%
O=C(Nc1cccc(Oc2ccc3nccn3n2)c1)Nc1cccc(C(F)(F)F)c1,%Inh,ERK1,0%
same,%Inh,ERK2,0%
same,%Inh,ERK3,0%
same,%Inh,ERK4,1%
same,%Inh,ERK5,2%
same,%Inh,ERK8,18%
same,%Inh,ERN1,6%
same,%Inh,FAK,2%
same,%Inh,FER,0%
same,%Inh,FES,2%
CSc1nccc(-c2c(-c3ccc(F)cc3)ncn2CCCN2CCOCC2)n1.Cl [SB-217146],%Inh,ERK1,0%
same,%Inh,ERK2,0%
same,%Inh,ERK3,0%
same,%Inh,ERK4,0%
same,%Inh,ERK5,0%
same,%Inh,ERK8,0%
same,%Inh,ERN1,33%
same,%Inh,FAK,0%
same,%Inh,FER,0%
same,%Inh,FES,3%
Cl.c1ccc(Oc2ccc(Nc3ccnc4cc(-c5ccc(CN6CCNCC6)o5)ccc34)cc2)nc1 [GW567142],%Inh,ERK1,0%
same,%Inh,ERK2,0%
same,%Inh,ERK3,0%
same,%Inh,ERK4,30%
same,%Inh,ERK5,0%
same,%Inh,ERK8,0%
same,%Inh,ERN1,0%
same,%Inh,FAK,9%
same,%Inh,FER,4%
same,%Inh,FES,0%
Cc1ccc2c(-c3ccnc(Nc4ccc(C(F)(F)F)cc4)n3)cnn2n1 [GW819776],%Inh,ERK1,19%
same,%Inh,ERK2,3%
same,%Inh,ERK3,22%
same,%Inh,ERK4,0%
same,%Inh,ERK5,0%
same,%Inh,ERK8,99.4%
same,%Inh,ERN1,17%
same,%Inh,FAK,13%
same,%Inh,FER,18%
same,%Inh,FES,10%
